Bioassay records deposited in PubChem by National Center for Advancing Translational Sciences (NCATS).
The list is not random: actives were taken first. Their share in the collection is about 3%.
Coupling enz – coupling enzyme interference in Giardia aldolase counter-screen; coupling enzyme system counterscreen, AmpLite Red fluorescence; activity change, negative = inhibition, % at 58.2 µM, hits read low; 290,000 compounds, 0.67% hits; AID 2472; in the data active means activity change below about -30%
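Final compound at 57.5 uM, incubated 10 min at RT with coupling enzyme reagent (glyceraldehyde-3-phosphate), then 20 min with substrate and AmpLite Red detection. Fluorescence read at 525/598 nm; tests interference with the coupling assay, not aldolase inhibition.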
KDM4E inh – blocks human JMJD2E demethylase activity. Potency, µM (doses to about 57.1 µM), without a hit: top-dose activity change, negative = inhibition, most hits filed as inhibitors. 230,000 compounds, 1.6% hits. JMJD2E catalytic domain, FDH-coupled NADH fluorescence (FDH is formaldehyde dehydrogenase);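 further: potency means the concentration at half of the fitted maximal effect; 0% = wells with enzyme and -100% = buffer wells without enzyme; nearly all actives have a fitted effect of over 50% in size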
Target sequence (B2RXH2 1-337 limits assumed): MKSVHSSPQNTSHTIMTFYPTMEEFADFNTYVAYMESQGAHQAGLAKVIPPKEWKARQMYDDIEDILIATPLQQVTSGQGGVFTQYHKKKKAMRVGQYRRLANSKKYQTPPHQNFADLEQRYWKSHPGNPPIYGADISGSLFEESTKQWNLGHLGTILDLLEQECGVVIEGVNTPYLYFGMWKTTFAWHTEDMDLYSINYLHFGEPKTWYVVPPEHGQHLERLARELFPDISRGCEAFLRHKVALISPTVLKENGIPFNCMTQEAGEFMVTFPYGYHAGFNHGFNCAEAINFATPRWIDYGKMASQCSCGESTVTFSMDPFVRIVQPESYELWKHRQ
Tau fibril ThT – inhibitors of human tau fibril formation, thioflavin T binding | recombinant tau K18 P301L, heparin-induced fibrillization, ThT fluorescence | Potency, µM (series often up to 57.4 µM), without a hit: top-dose activity, negative = inhibition, actives largely listed as inhibitors | 270,000 compounds, 2.1% hits; further: potency means the concentration at half of the fitted maximal effect; nearly all actives have a fitted effect of over 55% in size
Target sequence (P10636 561-689 P618L limits assumed): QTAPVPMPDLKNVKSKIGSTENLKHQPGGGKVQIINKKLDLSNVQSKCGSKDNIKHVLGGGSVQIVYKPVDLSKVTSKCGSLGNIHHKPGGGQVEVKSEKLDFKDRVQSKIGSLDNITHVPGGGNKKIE
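Aggregation was driven by heparin (20 uM final) acting on recombinant tau […] bearing P301L in 100 mM sodium acetate pH 7; fibrils were detected with Thioflavin T.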
Tau FP inhib – inhibitors of human tau fibril formation; K18 P301L tau heparin fibrillization, Alexa594 FP, 6 h; P10636; 280,000 compounds, 0.39% hits; AID 1468; Potency, µM (top dose mostly 57.7 µM), inactives show at the highest dose activity, negative = inhibition, most hits filed as inhibitors; further: potency means the concentration at half of the fitted maximal effect; nearly all actives have a fitted effect of over 55% in size
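Quantitative HTS format: compounds meet 15 uM recombinant K18 P301L tau and Alexa 594-tau tracer in 100 mM sodium acetate pH 7; 20 uM heparin triggers fibrillization at 37 C over 6 hr; FP gives the signal.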
Tau fluor cs – counter-screen for tau fibril formation inhibitors; tau K18 P301L (four-repeat tau fragment) Alexa594 fluorescence, heparin fibrillization; Potency, µM (top dose mostly 57.7 µM), for inactives: top-dose activity change, negative = decrease; 280,000 compounds, 0.93% hits; AID 1463; further: potency means the concentration at half of the fitted maximal effect; nearly all actives have a fitted effect of over 55% in size
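Human K18 P301L tau (15 uM unlabeled plus 0.24 uM Alexa 594-labeled, final) in 100 mM sodium acetate pH 7 was mixed with compound and 20 uM heparin and incubated 6 hr at 37 C.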
An asterisk follows results filed as active; ? = inconclusive; . = not tested or not shown; [ ] = another dose, or the depositor's remark. Unless noted, the call rests on the fitted dose curve; in most records, active means well fitted curve in the direction sought with a large enough effect; inconclusive means small, poorly fitted or top-dose-only effect, or another doubt; inactive means no such curve, though single readings can be large; an effect the other way counts as inactive or inconclusive. Unless noted, on the % scale 0 is the no-effect control and ±100 the full control effect.

SMILES	Coupling enz	KDM4E inh	Tau fibril ThT	Tau FP inhib	Tau fluor cs
CCCCCCCc1ccc(-c2ccc(O)cc2)nc1	1	-3%	?	?	14µM*[quencher]
Cc1ccc2c(c1)-c1onc(C(=O)N(C)c3cccc(C(F)(F)F)c3)c1CO2	.	.	?	-6%	?
CN(C)S(=O)(=O)c1cccc(NC(=S)Nc2cccc3cnccc23)c1	-53*	28µM*	?	?	-29%
Cc1nn(C)c(Sc2ccccc2N)c1[N+](=O)[O-]	0	?	32µM*	?	-18%
N#Cc1ccc(NC(=O)Nc2ccc(Oc3ccc(NC(=O)Nc4ccc(C#N)cc4)cc3)cc2)cc1	-4	?	?	?	7.9µM*[quencher]
Cc1cc(C)cc(NC(=O)[C@H]2O[C@@H]3OC(C)(C)O[C@@H]3[C@H]3OC(C)(C)O[C@H]32)c1	.	.	2%	?	-13%
C/C(=N/Nc1ccc([N+](=O)[O-])cc1)c1ccc(C)cc1C	-4	-9%	4.5µM*	?	10µM*[quencher]
COc1ccc(OC)c(C2CC(=O)N3CN(c4cccc(Cl)c4C)CSC3=C2C#N)c1 (configuration not stated)	-28	?	28µM*	32µM*	?
Cc1ccc(NC(=O)c2ccc(-n3cccn3)c([N+](=O)[O-])c2)cc1	-12	5%	?	-4%	-19%
CCc1nn2c(=O)cc(COc3ccc(/C=C4\C(=N)N5N=C(C)SC5=NC4=O)cc3)nc2s1	7	?	13µM*	0%	-17%
Cc1oc(C)c2c(=O)ccc3c(c12)OC(N)=C(C#N)C3c1ccccc1 (configuration not stated)	-2	?	25µM*	?	?
CCn1c2ccccc2c2nnc(N3CCN(c4ccc(OC)cc4)CC3)nc21	.	.	-15%	4%	-18%
CCCNC1=C(N(C(C)=O)c2cccc(F)c2)C(=O)c2ccccc2C1=O	-49*	?	-12%	5%	1%
CCN(CC)c1ccc2cc(C(=O)Nc3cccnc3N3CCOCC3)c(=O)oc2c1	-6	-3%	18%	-1%	3%
Cc1ccc(NC(=O)c2ccc(NCCc3ccccc3)c([N+](=O)[O-])c2)cc1F	2	3%	?	-12%	?
O=C(Nc1ccc(N2CCN(C(=O)c3ccco3)CC2)cc1)c1ccco1	0	4%	?	4%	-5%
Cc1ccc(-c2nc(SCC(=O)Nc3cc(S(=O)(=O)N4CCCCC4)ccc3Cl)n[nH]2)cc1	3	3%	1%	22µM*	?
COc1ccc(N/C=C\C(=O)c2ccc3c(c2)OCO3)cc1	-4	-2%	?	3%	-28%
Cc1c(C(=O)N2CCCC2)oc2c1-c1nn(CC(=O)NCCCOC(C)C)cc1CC2	.	.	-7%	-3%	-4%
CCC1Cc2cc(O)ccc2C2=C1c1ccc(O)cc1CC2CC (configuration not stated)	3	.	.	.	.
O=C(NCCn1cc(SCc2ccccc2F)c2ccccc21)c1cccs1	.	.	?	-16%	?
O=c1cc(-c2ccccc2Cl)oc2ccc([N+](=O)[O-])c(O)c12	4	?	11µM*	-3%[81.3 µM]	-18%[81.3 µM]
CCOc1ccccc1NC(=O)Cn1c(=O)nc(-c2ccccc2F)c2cc(Cl)ccc21	.	.	?	-4%	-18%
O=c1cccccc1NN=C1CCCCC1	-7	-23%	.	-7%	-15%
CCOc1ccccc1N1C(=O)CC(Nc2ccc(N3CCOCC3)cc2)C1=O (configuration not stated)	0	4%	3%	2%	-5%
SMILES	Coupling enz	KDM4E inh	Tau fibril ThT	Tau FP inhib	Tau fluor cs
O=C(O)CCCCCN1C(=O)/C(=C/c2ccncc2)SC1=S	9	22µM*	?	-5%	6%
Cc1onc(-c2ccccc2)c1C(=O)NC(=S)NNC(=O)c1cc(-c2ccc(F)cc2)n[nH]1	10	13µM*	.	3%	-19%
COc1c(C)cccc1C(=O)Nc1ccc(Cl)c(-c2nc3cc(C)ccc3o2)c1	.	.	-6%	-7%	-25%
Cc1ccc2scc(N3CCN(c4ccc(F)cc4)CC3)c(=O)c2c1	.	.	8.9µM*	-6%	-22%
Cc1ccc(N2C(=O)C(Cl)=C(N3CCOCC3)C2=O)cc1Cl	1	0%	14µM*	22µM*	?
CCc1ccc2[nH]c(=O)c(CN(Cc3ccc(OC)cc3)Cc3nnnn3CCOC)cc2c1	-74*	?	-10%	8%	-3%
O=C1/C(=C/c2ccc(F)cc2)SC(=S)N1Nc1ncc(C(F)(F)F)cc1Cl	-2	-7%	?	-14%	-26%
COc1cc(Nc2nc(SCC(=O)c3ccc(Cl)c(Cl)c3)nc3ccccc23)cc(OC)c1	.	.	2%	14µM*	?
CC1=CC(=Nc2c(C)n(C)n(-c3ccccc3)c2=O)C=C(C)C1=O	-48*	-39%	11µM*	?	?
COc1ccccc1N=Nc1c(C)[nH][nH]c1=O	1	.	.	.	.
O=C(O)c1cccc(N/N=C/c2ccc(OC(F)(F)F)cc2)c1	1	.	.	.	.
S=C(NCc1cccs1)Nc1cc(Cl)cc(Cl)c1	1	-7%	-2%	18µM*	?
CCOc1ccccc1-c1nnc2n1N=C(c1cccc(OC)c1)CS2	0	.	.	.	.
COc1cc2c(c(OC)c1OC)-c1c(cc(OC)c(OC)c1OC)CC(C)C(C)C2 (configuration not stated)	0	.	.	.	.
Cc1cccc(-c2nn(C(=S)Nc3ccccc3)cc2-c2ccnc3ccccc23)n1	-13	.	.	.	.
O=C(/C=C/c1cccs1)Nc1scc(-c2ccccc2)c1C(=O)O	-24	5µM*	?	5%	-7%
Cc1ccc(C)c(S(=O)(=O)C(C#N)c2nc3ccccc3nc2N2CCCC2)c1 (configuration not stated)	-36*	?	?	2%	-20%
O=C(Cc1ccc2c(c1)OCCO2)c1c(O)cc(O)cc1O	9	-7%	-14%	8%	-29%
Cc1ccc(C(=O)N/C(=C\c2ccc(-c3cccc([N+](=O)[O-])c3)o2)C(=O)NC(C)(C)C)cc1	-11	1%	-6%	7%	-16%
COc1ccc2[nH]c(C)c(CCN(Cc3cccs3)C(=S)Nc3cccc(F)c3)c2c1	-43*	0%	?	2%	10µM*[quencher]
Cc1ccc2c(c1)N(C(=O)N1CCC(C(=O)NCCc3ccc(Cl)cc3)CC1)CC(C)O2 (configuration not stated)	.	.	-4%	7%	7.9µM*[quencher]
Oc1ccc(CNc2ccc(F)cc2)c2cccnc12	-16	7.9µM*	?	5%	-20%
CCN(CC)C(=O)c1ccc(/C=C/c2c[nH]c3ccccc23)[n+](C)c1	-16	-20%	-18%	-3%	2%
